Measured values: PubChem BioAssay (NCI)
About 83,000 compounds went through this panel and 20% of them were active in at least one assay; those are over-represented in the sample as a whole.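 Single-dose data. Exposure time 48 hours. Values below 10 considered active.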 Unmarked numbers belong to inactive results.

tested on: SW-620 colon; experiment: NCI-60 one-dose screen, 48 h (100 = growth as untreated, 0 = no growth, -100 = all killed); conditions: 10 µM unless noted

With NC(=O)NCCO as the compound, how does the growth read?
Its growth is 103%.

How did the growth turn out when Ic1cccs1 was run?
The growth was 104%.

O=S1(=O)c2ccccc2Oc2ccccc21 was tested. Which growth did it give?
The growth was 95%.

For CSc1nc2[nH]ncc2c(=O)[nH]1, which growth is on record?
Its growth is 95.4%.

For CC(=O)NC(O)C(Cl)Cl (stereo not drawn), which growth is on record?
Its growth is 114%.

Which growth does the source give for COC(=O)c1cccc([N+](=O)[O-])c1 here?
Its growth is 105%.

For CC(CCC#N)(CCC#N)C(=O)c1ccccc1, which growth is on record?
Its growth is 103%.

Which growth does the source give for O=C(NCc1ccccc1)c1cccc([N+](=O)[O-])c1 here?
The growth was 99.2%.

How did the growth turn out when CC(CC(CCC(=O)O)(c1ccccc1)c1ccccc1)N(C)C (stereo not drawn) was run?
The growth was 109%.

How did the growth turn out when Cc1ccc(C2CCCCC2)cc1Br was run?
Its growth is 99.1%.

With COC1OC(C(O)C(O)CO)C(O)C(O)C1O (stereo not drawn) as the compound, how does the growth read?
The growth was 105%.

C=CCS(C)(=O)=O was tested. Which growth did it give?
Its growth is 95.4%.

Which growth does the source give for C/C(=N\Nc1ccc([N+](=O)[O-])cc1[N+](=O)[O-])c1ccc(Br)cc1 here?
Its growth is 101%.

With Nc1ncnc(Nc2ccccc2)n1 as the compound, how does the growth read?
Its growth is 101%.

With CCOC(C=O)OCC as the compound, how does the growth read?
Its growth is 108%.

C/C(=N\O)c1ccccn1 was tested. Which growth did it give?
The growth was 94%.

For CC(C)C(C)(C)C(=O)C(C)(C)C(C)(C)C, which growth is on record?
The growth was 106%.

Which growth does the source give for C=C(C)COc1ccc(C(C)(C)C)cc1 here?
The growth was 101%.

How did the growth turn out when CCC(C)c1c(N)n(S(=O)(=O)c2ccc(C)cc2)oc1=O (stereo not drawn) was run?
Its growth is 105%.

For CCN(C(=O)Nc1ccccc1Cl)c1ccccc1, which growth is on record?
Its growth is 108%.

CCN(C(C)=O)c1ccc([N+](=O)[O-])cc1 was tested. Which growth did it give?
The growth was 98.2%.

How did the growth turn out when NNc1ncccn1 was run?
The growth was 94.7%.

For O=C(O)c1ccc([N+](=O)[O-])cc1S(=O)(=O)O, which growth is on record?
Its growth is 105%.

Which growth does the source give for CC(C)C1CCC(C)C(O)C1 (stereo not drawn) here?
The growth was 98%.

CC(=O)Oc1c(Cl)cccc1-c1ccccc1 was tested. Which growth did it give?
The growth was 96.4%.

Which growth does the source give for O=Cc1c(O)c2ccccc2[nH]c1=O here?
The growth was 93.8%.

C/C(=N\N=C(/C)c1cccc([N+](=O)[O-])c1)c1cccc([N+](=O)[O-])c1 was tested. Which growth did it give?
The growth was 101%.

With CCCNS(=O)(=O)c1ccc(Cl)cc1 as the compound, how does the growth read?
Its growth is 96.2%.

Which growth does the source give for CC(C)C(=O)OCCOc1ccc(C(C)(C)C)cc1 here?
The growth was 92.2%.

How did the growth turn out when COc1cccc(C(=O)O)c1OC was run?
Its growth is 100%.

For CC(C)(N)CO[C@H]1C[C@H]2CC[C@@]1(C)C2(C)C, which growth is on record?
Its growth is 88.1%.

Which growth does the source give for OCCc1ccc(Cl)cc1 here?
The growth was 105%.

How did the growth turn out when O=C(Nc1cccc(Cl)c1)c1ccc(Cl)cc1Cl was run?
Its growth is 92.7%.

With C1C[S+]2CC[S+]1CC2 as the compound, how does the growth read?
The growth was 101%.

O=C(Oc1ccccc1Cl)c1ccc(Cl)cc1Cl was tested. Which growth did it give?
Its growth is 98.9%.

With NNc1ncnc2c1ncn2C1OC(CO)C(O)C1O (stereo not drawn) as the compound, how does the growth read?
Its growth is 21.4%.

For Cc1[nH]nc(C(N)=O)c1[N+](=O)[O-], which growth is on record?
Its growth is 91%.

How did the growth turn out when CCCCCC(=O)OCCC1CCCCC1 was run?
Its growth is 98.4%.
